Results as given in the supplement of paper PMC7411054.
Structures can show the parent of a compound that is named as a salt. Unmarked numbers belong to inactive results.

The compounds below were run on HepG2-CANX-COX4 (assay: phenotypically active (imaging signature differs from DMSO and reproducible) at any of 0.3-9 uM (binary (1 = active, 0 = inactive)); higher = active). Conditions: treatment time: 24 h.
Summary of the method: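 Two criteria together defined phenotypic activity: deviation and reproducibility. Deviation meant ≥3 of 4 wells beyond the 95th percentile of Euclidean distances in solvent control wells, and reproducibility meant a median replicate Pearson correlation above the 95th percentile of non-replicates. Wells had been treated for 24 h at 0.3, 1, 3 or 9 µM in fifteen gene-edited A549, HepG2 and WPMY1 reporter lines before live imaging.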

SMILES	phenotypically active
Cc1sc2c(c1C)C(c1ccc(Cl)cc1)=N[C@@H](CC(=O)OC(C)(C)C)c1nnc(C)n1-2	1 (active)
CN1C[C@H](C(=O)N[C@]2(C)O[C@@]3(O)[C@@H]4CCCN4C(=O)[C@H](Cc4ccccc4)N3C2=O)C[C@@H]2c3cccc4[nH]cc(c34)C[C@H]21.CN1C[C@H](C(=O)N[C@]2(C)O[C@@]3(O)[C@@H]4CCCN4C(=O)[C@H](Cc4ccccc4)N3C2=O)C[C@@H]2c3cccc4[nH]cc(c34)C[C@H]21 [dihydroergotamine]	0
C[C@@]12C(=O)OC(=O)[C@]1(C)[C@H]1CC[C@@H]2O1 [Cantharidin]	1 (active)
COc1cc2c(c(OC)c1OC)-c1ccc(OC)c(=O)cc1[C@@H](NC(C)=O)CC2 [colchicine]	1 (active)
CC(C)(O)[C@H]1O[C@H]2CC[C@@]3(C)[C@@](O)(CC[C@H]4Cc5c([nH]c6ccccc56)[C@@]43C)C2=CC1=O [paxilline]	0
N#CC(C#N)=NNc1cccc(Cl)c1	1 (active)
Cc1c(C(=O)Nc2cccc(C(F)(F)F)c2)cc(-c2ccccc2)n1CCCN1CCOCC1	0
CCN1CCN(C(=O)Cc2ccc(Nc3ncc(F)c(Nc4ccc(C(=O)Nc5ccccc5Cl)cc4)n3)cc2)CC1	1 (active)
CC(C)(C)c1cc(C=C(C#N)C#N)cc(Br)c1O	0
O=C(NCCN1CCC2(CC1)C(=O)NCN2c1cccc(F)c1)c1ccc(F)c(F)c1 [ML 298 hydrochloride]	0
CC(C)(N)Cc1ccccc1 [phentermine]	0
